Tests used:
Experiment in all cases: log2 ratio of Biotin-Ahx-Ub-VS probe labelling (fragment/DMSO); higher = less target engagement (more negative = stronger competition), active = hit call of the paper (q ≤ 0.05, log2 ratio ≤ -1)
Conditions in all cases: compound concentration: 200 uM; treatment time: 3 h
[1] = target: USP16 (UniProt Q9Y5T5)
Method in brief: (§1)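 Labelled DUBs were enriched with NeutrAvidin, digested with LysC and trypsin, and run by diaPASEF LC-MS/MS. The labelling used Biotin-Ahx-Ub-VS at 0.5 µM final for 1 h on HEK293T lysate (495 µg per sample) previously treated in triplicate with fragment at 200 µM or vehicle for 3 h. Values are average log2 fragment/vehicle ratios by unpaired t-test on global-median-normalised Spectronaut quantities of proteins with ≥2 unique peptides.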

[2] = target: T1, USP19 (UniProt O94966)
T1 sequence (whole entry): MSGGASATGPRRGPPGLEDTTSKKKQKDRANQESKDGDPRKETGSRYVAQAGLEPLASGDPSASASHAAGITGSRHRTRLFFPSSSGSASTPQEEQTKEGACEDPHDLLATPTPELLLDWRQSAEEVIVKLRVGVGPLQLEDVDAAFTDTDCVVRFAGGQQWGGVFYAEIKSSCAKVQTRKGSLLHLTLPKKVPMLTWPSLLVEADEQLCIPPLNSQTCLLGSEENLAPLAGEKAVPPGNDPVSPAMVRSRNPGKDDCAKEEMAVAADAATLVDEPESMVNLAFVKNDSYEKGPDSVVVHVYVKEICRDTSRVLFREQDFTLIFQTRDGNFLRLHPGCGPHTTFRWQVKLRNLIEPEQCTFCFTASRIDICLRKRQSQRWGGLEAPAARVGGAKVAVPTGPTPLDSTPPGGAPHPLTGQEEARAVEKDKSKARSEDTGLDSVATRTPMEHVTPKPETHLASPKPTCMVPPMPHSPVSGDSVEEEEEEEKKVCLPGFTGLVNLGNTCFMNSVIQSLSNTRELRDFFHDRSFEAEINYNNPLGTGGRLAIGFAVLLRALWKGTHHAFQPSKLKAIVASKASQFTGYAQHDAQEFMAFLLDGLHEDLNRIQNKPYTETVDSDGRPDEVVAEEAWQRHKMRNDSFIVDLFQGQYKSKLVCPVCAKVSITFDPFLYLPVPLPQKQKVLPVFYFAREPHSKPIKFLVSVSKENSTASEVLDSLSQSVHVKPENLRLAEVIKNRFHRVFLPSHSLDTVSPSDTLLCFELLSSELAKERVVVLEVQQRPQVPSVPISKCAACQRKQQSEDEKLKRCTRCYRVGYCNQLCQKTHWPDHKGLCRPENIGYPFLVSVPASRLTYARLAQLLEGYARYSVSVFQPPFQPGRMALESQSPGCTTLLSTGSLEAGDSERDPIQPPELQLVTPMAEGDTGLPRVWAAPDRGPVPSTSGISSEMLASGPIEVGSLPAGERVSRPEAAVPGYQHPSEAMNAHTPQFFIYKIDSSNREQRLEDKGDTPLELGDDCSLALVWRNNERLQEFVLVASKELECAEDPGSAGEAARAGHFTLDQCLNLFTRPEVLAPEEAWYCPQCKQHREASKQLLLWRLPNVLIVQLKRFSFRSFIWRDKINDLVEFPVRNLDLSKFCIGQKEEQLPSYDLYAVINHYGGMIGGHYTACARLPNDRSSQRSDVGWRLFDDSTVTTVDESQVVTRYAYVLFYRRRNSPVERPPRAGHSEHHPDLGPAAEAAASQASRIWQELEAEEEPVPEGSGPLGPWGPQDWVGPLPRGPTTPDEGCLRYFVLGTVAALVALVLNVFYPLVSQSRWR
Method in brief: as §1

[3] = target: USP24 (UniProt Q9UPU5)
Method in brief: as §1

[4] = target: T2, USP25 (UniProt Q9UHP3)
T2 sequence (whole entry): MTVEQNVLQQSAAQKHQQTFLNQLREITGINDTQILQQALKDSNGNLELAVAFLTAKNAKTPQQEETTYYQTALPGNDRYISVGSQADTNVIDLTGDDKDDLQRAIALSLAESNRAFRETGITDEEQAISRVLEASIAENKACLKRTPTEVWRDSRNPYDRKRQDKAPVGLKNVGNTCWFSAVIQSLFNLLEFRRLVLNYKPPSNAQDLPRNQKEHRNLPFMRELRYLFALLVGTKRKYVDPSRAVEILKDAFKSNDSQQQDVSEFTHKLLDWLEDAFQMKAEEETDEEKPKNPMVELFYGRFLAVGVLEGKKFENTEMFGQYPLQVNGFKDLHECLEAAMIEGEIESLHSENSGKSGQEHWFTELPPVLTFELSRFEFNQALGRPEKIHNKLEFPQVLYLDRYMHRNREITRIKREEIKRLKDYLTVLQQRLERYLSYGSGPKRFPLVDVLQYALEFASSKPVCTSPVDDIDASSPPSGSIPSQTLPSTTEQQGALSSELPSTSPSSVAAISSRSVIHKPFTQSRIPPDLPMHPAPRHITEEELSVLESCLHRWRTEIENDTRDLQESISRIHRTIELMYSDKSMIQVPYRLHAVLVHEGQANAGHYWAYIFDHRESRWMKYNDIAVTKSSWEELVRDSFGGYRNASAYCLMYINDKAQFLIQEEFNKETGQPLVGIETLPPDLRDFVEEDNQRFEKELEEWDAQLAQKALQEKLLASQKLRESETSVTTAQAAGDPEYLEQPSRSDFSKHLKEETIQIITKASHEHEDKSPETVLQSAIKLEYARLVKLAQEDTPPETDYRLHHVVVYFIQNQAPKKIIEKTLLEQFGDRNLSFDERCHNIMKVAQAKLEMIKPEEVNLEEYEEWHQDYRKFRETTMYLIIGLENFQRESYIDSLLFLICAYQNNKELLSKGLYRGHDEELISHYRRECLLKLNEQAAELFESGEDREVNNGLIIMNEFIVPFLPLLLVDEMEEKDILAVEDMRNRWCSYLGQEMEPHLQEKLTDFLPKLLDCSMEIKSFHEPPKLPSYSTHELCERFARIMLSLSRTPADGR
Method in brief: as §1

[5] = target: T3, USP28 (UniProt Q96RU2)
T3 sequence (whole entry): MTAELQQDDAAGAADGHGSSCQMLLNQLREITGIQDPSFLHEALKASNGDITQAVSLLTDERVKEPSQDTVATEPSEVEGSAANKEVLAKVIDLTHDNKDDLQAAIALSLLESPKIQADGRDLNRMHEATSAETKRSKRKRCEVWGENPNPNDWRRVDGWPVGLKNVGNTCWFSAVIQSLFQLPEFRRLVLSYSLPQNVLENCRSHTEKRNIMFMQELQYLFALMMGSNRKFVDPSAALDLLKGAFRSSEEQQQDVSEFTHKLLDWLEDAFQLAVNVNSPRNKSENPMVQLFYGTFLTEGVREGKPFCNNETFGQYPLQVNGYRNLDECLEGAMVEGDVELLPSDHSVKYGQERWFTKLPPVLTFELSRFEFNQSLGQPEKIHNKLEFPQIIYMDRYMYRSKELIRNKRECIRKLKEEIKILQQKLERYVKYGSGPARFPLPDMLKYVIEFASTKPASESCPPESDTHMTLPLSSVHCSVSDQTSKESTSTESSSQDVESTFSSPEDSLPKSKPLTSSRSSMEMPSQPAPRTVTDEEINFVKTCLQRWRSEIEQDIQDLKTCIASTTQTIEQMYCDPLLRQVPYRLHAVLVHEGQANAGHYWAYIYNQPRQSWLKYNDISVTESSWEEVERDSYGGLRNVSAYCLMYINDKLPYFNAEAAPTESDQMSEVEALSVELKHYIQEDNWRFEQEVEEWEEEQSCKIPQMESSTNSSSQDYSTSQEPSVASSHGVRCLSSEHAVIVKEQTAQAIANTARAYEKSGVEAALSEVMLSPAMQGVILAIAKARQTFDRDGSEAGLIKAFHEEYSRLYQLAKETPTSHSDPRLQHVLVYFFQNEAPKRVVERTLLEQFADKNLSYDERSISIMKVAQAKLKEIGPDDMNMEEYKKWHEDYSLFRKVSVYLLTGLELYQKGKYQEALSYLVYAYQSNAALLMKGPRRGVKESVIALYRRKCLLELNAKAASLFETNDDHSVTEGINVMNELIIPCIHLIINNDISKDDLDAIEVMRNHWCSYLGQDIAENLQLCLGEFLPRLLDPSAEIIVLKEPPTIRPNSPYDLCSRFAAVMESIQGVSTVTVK
Method in brief: as §1

Measured: log2 ratio of Biotin-Ahx-Ub-VS probe labelling

USP24, sequence (Q9UPU5 whole entry): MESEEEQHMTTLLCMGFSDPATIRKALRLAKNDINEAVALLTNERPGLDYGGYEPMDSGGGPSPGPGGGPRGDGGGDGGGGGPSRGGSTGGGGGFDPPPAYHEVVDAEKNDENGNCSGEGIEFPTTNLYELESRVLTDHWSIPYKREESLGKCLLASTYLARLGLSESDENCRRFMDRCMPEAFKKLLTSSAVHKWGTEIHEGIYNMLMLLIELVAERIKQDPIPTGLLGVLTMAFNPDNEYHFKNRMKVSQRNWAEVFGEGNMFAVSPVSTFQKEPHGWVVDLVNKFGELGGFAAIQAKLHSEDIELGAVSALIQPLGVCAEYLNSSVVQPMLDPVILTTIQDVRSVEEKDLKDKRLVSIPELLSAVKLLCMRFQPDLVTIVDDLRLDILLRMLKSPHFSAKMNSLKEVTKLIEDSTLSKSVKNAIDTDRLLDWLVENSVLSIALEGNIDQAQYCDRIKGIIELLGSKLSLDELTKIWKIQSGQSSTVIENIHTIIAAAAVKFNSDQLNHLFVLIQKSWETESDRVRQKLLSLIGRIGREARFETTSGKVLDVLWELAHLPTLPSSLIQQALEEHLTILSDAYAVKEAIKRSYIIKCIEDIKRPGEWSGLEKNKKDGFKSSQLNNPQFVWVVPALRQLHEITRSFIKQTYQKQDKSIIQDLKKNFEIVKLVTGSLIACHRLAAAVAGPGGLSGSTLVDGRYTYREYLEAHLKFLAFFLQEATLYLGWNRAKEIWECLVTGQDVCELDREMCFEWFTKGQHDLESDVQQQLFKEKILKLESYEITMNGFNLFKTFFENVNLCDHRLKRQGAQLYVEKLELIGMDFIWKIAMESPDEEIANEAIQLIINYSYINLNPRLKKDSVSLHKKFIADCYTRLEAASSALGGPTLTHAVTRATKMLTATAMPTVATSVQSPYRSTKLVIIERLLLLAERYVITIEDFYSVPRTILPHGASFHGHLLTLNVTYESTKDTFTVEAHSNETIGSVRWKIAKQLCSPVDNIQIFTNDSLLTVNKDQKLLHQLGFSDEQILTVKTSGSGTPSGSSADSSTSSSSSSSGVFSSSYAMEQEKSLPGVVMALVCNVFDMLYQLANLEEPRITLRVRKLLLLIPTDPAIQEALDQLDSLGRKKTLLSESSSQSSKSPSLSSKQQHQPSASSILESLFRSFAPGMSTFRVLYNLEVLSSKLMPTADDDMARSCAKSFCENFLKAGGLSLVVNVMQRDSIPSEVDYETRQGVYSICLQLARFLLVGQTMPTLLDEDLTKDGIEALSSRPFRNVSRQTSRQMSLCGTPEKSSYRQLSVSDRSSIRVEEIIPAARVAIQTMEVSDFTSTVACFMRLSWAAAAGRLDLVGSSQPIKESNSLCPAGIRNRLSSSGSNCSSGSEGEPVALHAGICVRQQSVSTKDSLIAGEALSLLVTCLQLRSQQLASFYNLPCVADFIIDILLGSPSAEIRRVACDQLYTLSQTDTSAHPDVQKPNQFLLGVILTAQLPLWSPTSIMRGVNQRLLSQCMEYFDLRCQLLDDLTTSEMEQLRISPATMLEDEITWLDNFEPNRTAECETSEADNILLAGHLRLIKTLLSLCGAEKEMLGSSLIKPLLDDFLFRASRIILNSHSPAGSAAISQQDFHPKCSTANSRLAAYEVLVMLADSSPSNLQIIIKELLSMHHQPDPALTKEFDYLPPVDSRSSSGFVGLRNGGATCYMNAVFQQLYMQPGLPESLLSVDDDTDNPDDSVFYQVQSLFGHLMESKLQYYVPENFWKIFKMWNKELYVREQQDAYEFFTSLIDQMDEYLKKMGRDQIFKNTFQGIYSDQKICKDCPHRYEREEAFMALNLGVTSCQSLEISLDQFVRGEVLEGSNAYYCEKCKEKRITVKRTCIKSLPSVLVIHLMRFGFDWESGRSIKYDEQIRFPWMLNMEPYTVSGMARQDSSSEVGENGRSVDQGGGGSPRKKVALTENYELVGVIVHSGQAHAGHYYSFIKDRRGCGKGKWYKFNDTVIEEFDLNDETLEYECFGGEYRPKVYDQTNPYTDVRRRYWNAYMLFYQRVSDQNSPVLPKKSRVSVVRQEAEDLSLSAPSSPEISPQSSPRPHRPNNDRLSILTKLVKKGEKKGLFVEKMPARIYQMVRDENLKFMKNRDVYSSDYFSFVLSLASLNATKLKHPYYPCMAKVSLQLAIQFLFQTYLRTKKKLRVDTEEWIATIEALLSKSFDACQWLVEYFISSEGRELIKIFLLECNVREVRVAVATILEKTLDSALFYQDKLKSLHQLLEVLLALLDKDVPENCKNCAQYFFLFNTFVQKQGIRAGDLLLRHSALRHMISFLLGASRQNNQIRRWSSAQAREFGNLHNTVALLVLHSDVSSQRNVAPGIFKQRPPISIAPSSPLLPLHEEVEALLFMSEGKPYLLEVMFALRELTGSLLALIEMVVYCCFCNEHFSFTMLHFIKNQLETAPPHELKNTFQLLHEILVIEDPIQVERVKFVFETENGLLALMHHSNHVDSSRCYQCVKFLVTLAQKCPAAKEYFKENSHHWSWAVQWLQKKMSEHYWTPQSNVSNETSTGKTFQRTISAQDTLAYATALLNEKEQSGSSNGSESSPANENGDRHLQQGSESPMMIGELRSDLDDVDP
USP16, sequence (Q9Y5T5 whole entry, looked up, the tested form may be a part): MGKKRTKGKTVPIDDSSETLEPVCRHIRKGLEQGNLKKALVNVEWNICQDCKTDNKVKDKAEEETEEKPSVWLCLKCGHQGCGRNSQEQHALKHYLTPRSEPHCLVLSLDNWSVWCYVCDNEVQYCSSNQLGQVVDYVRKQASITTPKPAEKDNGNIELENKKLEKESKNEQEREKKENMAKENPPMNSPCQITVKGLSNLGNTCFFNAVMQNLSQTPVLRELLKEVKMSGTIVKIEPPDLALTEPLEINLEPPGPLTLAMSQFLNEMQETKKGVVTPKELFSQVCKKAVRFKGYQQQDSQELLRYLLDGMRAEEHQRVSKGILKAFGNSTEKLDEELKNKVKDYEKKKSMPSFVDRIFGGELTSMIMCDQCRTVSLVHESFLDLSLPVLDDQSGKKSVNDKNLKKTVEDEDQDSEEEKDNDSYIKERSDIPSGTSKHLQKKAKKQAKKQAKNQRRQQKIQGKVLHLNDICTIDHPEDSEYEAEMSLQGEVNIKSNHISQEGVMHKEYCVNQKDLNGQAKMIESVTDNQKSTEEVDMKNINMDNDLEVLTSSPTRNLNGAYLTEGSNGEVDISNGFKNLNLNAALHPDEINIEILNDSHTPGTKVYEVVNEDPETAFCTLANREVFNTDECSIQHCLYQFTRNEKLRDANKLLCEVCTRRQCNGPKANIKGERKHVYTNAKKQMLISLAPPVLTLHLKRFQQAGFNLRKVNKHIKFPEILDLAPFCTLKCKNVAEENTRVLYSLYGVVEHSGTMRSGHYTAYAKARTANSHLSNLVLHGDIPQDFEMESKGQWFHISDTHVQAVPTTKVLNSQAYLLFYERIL

O=C(CCl)N(C1CCCC1)C1CCS(=O)(=O)C1 (stereo not given)
inactive: [1] -0.121 | [2] -0.0865 | [3] -0.274 | [4] 0.0715 | [5] -0.36

Source: the supplement of paper PMC11732987, “Enantioselective OTUD7B fragment discovery through chemoproteomics screening and high-throughput optimisation” (Communications Chemistry, 2025)
